In PubChem BioAssay AID504465 (National Center for Advancing Translational Sciences (NCATS), 2011) one finds Potency data, which are given here for 92 molecules.

Out of some 2,100 compounds screened, about 210 (10%) were called active. Inconclusive results (about 53%) are left out. Calls come from the whole dose curve; as a rule, active = well fitted inhibition curve with a large enough effect; inconclusive = small, poorly fitted or top-dose-only effect, or effect the other way; inactive = no such curve, though single readings can be large or run the other way. This is one part of the list. A call without a number means that no potency is given here.
Potency is the fitted concentration of half-maximal effect.

A short description of this assay: IN Cell qHTS Assay for Inhibitors of the mTORC1 Signaling Pathway in MEF (Tsc2-/-, p53-/-) Cells: Sytravon. Note: nearly all actives have a fitted effect of over 60% in size. Particulars: phospho-rpS6 immunofluorescence, 24 h; series mostly up to 38.3 µM. In a few lines:
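Tsc2-/-, p53-/- MEFs (empty-vector) treated with compound 24 h at 37 degree Celsius, then fixed and stained for phospho-rpS6 Ser235/236 (Alexa-488) plus Hoechst. Reported as % positive cells, thresholds set against 7.5 nM rapamycin and DMSO wells.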
(In qHTS, concentration-response curves come from the screen itself.)
For the molecule `CC1CCCN(CCCNC(=O)c2ccc3c(c2)N(Cc2cccc(Cl)c2)C(=O)c2ccccc2S3(=O)=O)C1` (configuration not stated), the Potency entry is “inactive”.
As for `COc1ccc2c(c1)CC(C(=O)Nc1cc(Cl)ccc1C)CO2` (configuration not stated), the Potency entry was “inactive”.
In the case of `O=C(CC1(O)C(=O)N(CCc2ccccc2)c2ccc(Br)cc21)c1ccccc1O` (configuration not stated), the Potency is 20.7 µM (active).
With `CCOc1ccccc1NC(=O)Cn1c(=O)n(CCC(=O)NCc2ccc3c(c2)OCO3)c(=O)c2ccccc21`, the Potency was 4.65 µM (active).
Consider `CCCOc1ccc(CNC(=O)CCCn2nc(C)c3sc4ccccc4c3c2=O)cc1`, for which the Potency result is “inactive”.
With `COc1ccccc1Nc1nn2c(=O)c3ccc(C(=O)NCCC4=CCCCC4)cc3nc2s1` the entry was “inactive”; with `CCS(=O)(=O)c1ncc(Cl)c(C(=O)N2CCN(c3ccc(OC)cc3)CC2)n1`, 4.65 µM (active); with `CN(C)CCNC(=O)c1ccc(-n2c(-c3ccccc3)cc3c2CCCCC3)cc1`, “inactive”.
For the molecule `Cc1ccc(-c2noc(-c3ccccc3NC(=O)C3CC(=O)N(c4cccc(C)c4)C3)n2)cc1` (configuration not stated), the Potency entry was “inactive”.
In the case of `CCC1CCc2nc3sc(C(=O)Nc4ccc(F)c(F)c4)c(N)c3cc2C1` (configuration not stated), the Potency was 5.85 µM (active).
To `CCOCCCNC(=O)C1CCN(c2nc3ccc(Cl)cc3[nH]2)CC1` belongs “inactive”; to `CCCCS(=O)(=O)c1oc(-c2cccs2)nc1S(=O)(=O)c1ccccc1`, 0.585 µM (active).
With `COc1ccccc1Nc1nn2c(=O)c3ccc(C(=O)NCCc4ccccc4)cc3nc2s1` the entry was “inactive”; with `COc1ccc(NC(=O)Cn2c(=O)n(Cc3ccco3)c(=O)c3cc(OC)c(OC)cc32)cc1`, 14.7 µM (active); with `O=S(=O)(c1ccccc1)n1nc(-c2ccc(Cl)cc2)nc1NCc1ccc(F)cc1`, “inactive”.
To `CCC1=Nc2cc(C(=O)NCC(C)c3ccccc3)ccc2Sc2ccc(C)cc21` (configuration not stated) belongs “inactive”; to `CCOC(=O)c1c(C)oc2ncnc(N3CCN(c4cccc(Cl)c4)CC3)c12`, “inactive”; to `CC(C)c1ccc(NC(=O)c2cc(S(=O)(=O)NCCC3=CCCCC3)ccc2F)cc1`, “inactive”.
As to `Cc1cccc(OCc2ccc(-c3nc(C#N)c(NCCN(C)C)o3)o2)c1`, the Potency is 5.85 µM (active).
On to `COc1cc(-c2nc(-c3ccccc3)c(-c3ccc(Br)cc3)[nH]2)cc(OC)c1O`, for which the Potency entry is “inactive”.
With `COc1ccccc1NC(=O)C1=C(C)Nc2nc(SCc3ccccc3)nn2C1c1cccs1` (configuration not stated), the Potency entry was “inactive”.
To `COC(=O)c1c(C)oc2ccc(N(C(=O)c3ccncc3)S(=O)(=O)c3cc(C)ccc3C)cc12` belongs “inactive”.
`CCN(C(=O)c1cc2c(=O)oc3ccc(C)cc3c2s1)c1ccccc1F`: the Potency entry was “inactive”.
Consider `Nc1cc(=O)nc(SCC(=O)Nc2ccc(F)cc2)n1-c1ccc(Cl)cc1`, for which the Potency entry is “inactive”.
To `CCc1cccc(NC(=O)c2ccc(CNS(=O)(=O)c3ccc4c(c3)C(C)(C)C(=O)N4C)cc2)c1` belongs “inactive”.
To `CCN1CCN(c2cc(C)c3cc(NC(=O)c4cc(Cl)ccc4OC)ccc3n2)CC1` belongs 2.93 µM (active); to `CC(=O)c1cccc(NC(c2ccc(F)cc2)c2nnc(-c3ccccc3)o2)c1` (configuration not stated), “inactive”.
As for `COc1cc(C2CC(=O)Nc3cc4c(cc32)OCCO4)cc(OC)c1O` (configuration not stated), the Potency result is “inactive”.
With `CCC(C(=O)Nc1ccc(C)c(Cl)c1)n1c(=O)c(-c2ccccc2NC(C)=O)nc2ccccc21` (configuration not stated) the entry was “inactive”.
For `O=C(Nc1ccc(Br)cc1)c1cc(S(=O)(=O)N2CCc3ccccc32)ccc1F`, the Potency result was “inactive”.
To `CCCCn1c(=N)n(CCOc2ccccc2OC)c2ccccc21` belongs 6.56 µM (active).
With `COc1ccccc1C(=O)OCc1cc(=O)n2nc(C3CC3)sc2n1` the entry was “inactive”; with `CCc1ccc(N=C2NC(=O)CC(C(=O)Nc3ccc(OC)cc3)S2)cc1` (configuration not stated), “inactive”.
For `Cc1ccc(-c2nnc(Nc3cccc(Cl)c3)c3ccccc23)cc1S(=O)(=O)N1CCN(C)CC1`, the Potency was 9.27 µM (active).
To `Cc1ccc(S(=O)(=O)C2(C(=O)Nc3ccc(C(C)C)cc3)CC2)cc1` belongs “inactive”.
To `CCCCc1ccc(C(=O)Nc2ccc3nc(N4CCN(CC)CC4)cc(C)c3c2)cc1` belongs 2.61 µM (active).
To `CCN1CCN(c2cc(C)c3cc(NC(=O)/C=C/c4ccc(C)cc4)ccc3n2)CC1` belongs 5.21 µM (active).
Take `Cc1ccc(-c2cc(C(=O)N3CCN(c4ccccc4)CC3)c3ccccc3n2)cc1C`: the Potency entry is “inactive”.
Turning to `Fc1ccc(-c2csc(=Nc3cccc(C(F)(F)F)c3)n2Cc2ccc3c(c2)OCO3)cc1`, the Potency result was “inactive”.
To `Cc1cc(=O)n2nc(N3CCC(C(=O)NCc4ccc(Cl)cc4)CC3)sc2n1` belongs “inactive”; to `CC(C)c1ccc(CNCCSc2nnnn2C)cc1`, “inactive”.
In the case of `COc1ccc(-c2ccc(CNc3ccc4[nH]c(=O)[nH]c4c3)o2)cc1Cl`, the Potency entry is “inactive”.
For `Cc1cccc(C(=O)Nc2c(-c3ccc(F)cc3)nc3ccccn23)c1`, the Potency result was “inactive”.
To `COc1ccc(Cn2ccc3nc(C)c(C(=O)N4CCN(c5ccc(OC)cc5)CC4)cc3c2=O)cc1` belongs “inactive”.
With `Cc1ccc2onc(CC(=O)Nc3cccc(C(F)(F)F)c3)c2c1` the entry was “inactive”; with `O=S(=O)(c1ccccc1)c1nc(-c2cccc(Cl)c2)oc1N1CCOCC1`, 9.27 µM (active); with `CCOc1ccccc1CNC(=O)CCc1cn(C)c2ccccc12`, “inactive”.
With `CC(=O)c1c(C)oc2ccc(N(C(=O)c3ccncc3)S(=O)(=O)c3ccc(F)cc3C)cc12` the entry was “inactive”; with `Cc1c(C(=O)Nc2cccc(F)c2)oc2c1-c1nn(Cc3c(F)cccc3Cl)cc1CC2`, “inactive”; with `COc1ccc(N2C(=O)CCSC23C(=O)N(Cc2ccc(F)cc2)c2ccccc23)cc1Cl` (configuration not stated), “inactive”.
With `COc1ccc(C2c3c(-c4ccccc4O)n[nH]c3C(=O)N2CCc2ccccc2)cc1` (configuration not stated), the Potency result is “inactive”.
Consider `Cc1ccc(CNC(=O)Cn2c(SCC(=O)Nc3ccc(F)cc3)nc3ccccc32)cc1`, for which the Potency was 5.21 µM (active).
Consider `O=C(Nc1cc(Cl)cc(Cl)c1)c1cc(S(=O)(=O)NC2CCCC2)ccc1F`, for which the Potency entry is “inactive”.
To `COc1ccc(NC(=O)c2c(C)oc3ccc(O)c(CN4CCN(Cc5ccccc5)CC4)c23)cc1Cl` belongs “inactive”; to `CCOC(=O)c1c(C)[nH]c(CCC(=O)NCCCN2CCN(c3cc(C)ccc3C)CC2)c1C`, 11.7 µM (active).
Consider `COc1ccc(NC(=O)c2c(NCc3ccc(C)o3)sc3c2CCCCC3)c(OC)c1`, for which the Potency result was “inactive”.
For `COc1ccc(CCCc2nnc(SCC(=O)Nc3cccc(F)c3C)o2)cc1`, the Potency entry was “inactive”.
To `CCn1ccc2cc(S(=O)(=O)N3CCCN(C(=O)NCC(C)C)CC3)ccc21` belongs “inactive”; to `CCOc1ccc(CCNC(=O)c2cc3c(-c4ccccc4F)nn(C)c3s2)cc1`, “inactive”; to `O=C(NCC1CCN(Cc2ccccc2F)CC1)Nc1ccc(F)c(Cl)c1`, “inactive”.
As to `CCOc1ccc(-c2nonc2NC(=O)c2oc3ccc(CC)cc3c2C)cc1`, the Potency result is “inactive”.
To `Cc1ccc(Cl)cc1-n1ncc2c(NC3CCCCCC3)ncnc21` belongs “inactive”; to `CC(=O)N1c2ccc(S(=O)(=O)NCC3CCC(C(=O)Nc4cccc(F)c4)CC3)cc2CC1C` (configuration not stated), “inactive”; to `Cc1nn(-c2ccc(N3CCOCC3)nn2)c(C)c1CCC(=O)NCc1ccccc1F`, “inactive”.
As for `N#Cc1ccc(-c2cccs2)nc1SCC(=O)Nc1cccc(C(F)(F)F)c1`, the Potency entry is “inactive”.
For the molecule `CCC1CN(C(=O)N2CCC(C(=O)NCCN(CC)CC)CC2)c2ccccc2O1` (configuration not stated), the Potency result was “inactive”.
For the molecule `Cc1ccc(CN2C(=O)C(O)(CC(=O)c3ccc(C)cc3)c3ccccc32)cc1` (configuration not stated), the Potency was 16.5 µM (active).
To `CCc1ccc(CNC(=O)c2ccc(NC(=O)N3CCCCc4ccccc43)cc2)cc1` belongs “inactive”; to `COc1ccccc1Oc1nc2c(C)cccn2c(=O)c1/C=C(\C#N)c1nc2ccccc2[nH]1`, “inactive”.
`CCCCNC(=O)CSc1nc2n[nH]c(C)c2c(=N)n1-c1cccc(Cl)c1C`: the Potency result is “inactive”.
Regarding `CC(C)CN(CC(C)C)S(=O)(=O)c1ccc(C(=O)Nc2sc3c(c2C(N)=O)CCN(C(C)C)C3)cc1`, the Potency result is “inactive”.
With `COc1ccccc1Nc1c2c(nc3ccc(NC(=O)c4ccc(OC)c(OC)c4)cc13)CCCC2` the figure was 1.65 µM (active); with `Cc1cc(C)cc(NC(c2cccc(Cl)c2)c2nnc(-c3ccccc3)o2)c1` (configuration not stated), “inactive”; with `Cc1scc(CN2CCN(c3ccccc3F)CC2)c1C`, “inactive”.
In the case of `COc1ccc(NC(=O)[C@H]2O[C@@H]3OC(C)(C)O[C@@H]3[C@H]3OC(C)(C)O[C@H]32)c(OC)c1`, the Potency entry is “inactive”.
Regarding `COc1cccc(NS(=O)(=O)c2ccc3c(c2)CCCN3C(=O)C2CCC2)c1`, the Potency result is “inactive”.
With `COc1ccc(-c2nc(SCC(=O)Nc3ccc4c(c3)OCCO4)c(-c3ccc(F)cc3)[nH]2)cc1`, the Potency entry is “inactive”.
With `COc1ccccc1C(=O)Nc1nc2ccc(S(=O)(=O)N3CCCC3)cc2s1` the entry was “inactive”; with `CCc1ccc(Sc2cc(C(=O)NCCCN3CCC(C)CC3)c3ccccc3n2)cc1`, “inactive”.
On to `CCc1ccc(NC(=O)C2CCCN(S(=O)(=O)c3c(C)noc3/C=C/N(C)C)C2)cc1` (configuration not stated), for which the Potency result is “inactive”.
As to `CCOC(=O)C(Cc1c[nH]c2ccccc12)NC(=O)COc1ccc(Cl)cc1` (configuration not stated), the Potency result was “inactive”.
Regarding `Cc1ccc(C)c(Cn2c(=O)n(CCCCCC(=O)NCc3ccc4c(c3)OCO4)c(=O)c3sccc32)c1`, the Potency result is “inactive”.
With `NS(=O)(=O)c1ccc(CCNC(=O)C2COc3ccccc3C2)cc1` (configuration not stated) the entry was “inactive”; with `COc1cccc(-c2cc(C(=O)Nc3ccn(Cc4ccc(C)cc4)n3)no2)c1`, “inactive”; with `CCN(CC)CCNC(=O)c1ccc(-n2c(-c3ccccc3)cc3c2CCCC3)cc1`, “inactive”.
With `COc1ccc(N2CCN(Cc3nc(-c4ccc(C)cc4)no3)CC2)cc1` the entry was “inactive”; with `O=C(Cn1c(-c2cccs2)cc2ccccc21)NCCCN1CCN(c2ccc(F)cc2)CC1`, 14.7 µM (active); with `CC(C)COc1ccc(C(=O)NCC2(N3CCN(C)CC3)CCCCC2)cc1`, 16.5 µM (active).
With `Cc1c2cnn(CC(=O)NCc3ccccc3)c(=O)c2c(C)n1Cc1cccc(Cl)c1` the entry was “inactive”; with `COc1ccc(-c2nc(SCC(=O)NCc3ccccc3Cl)n[nH]2)cc1`, “inactive”.
With `COc1ccc(CCN2C(=O)c3[nH]nc(-c4ccccc4O)c3C2c2cccc(OC)c2)cc1` (configuration not stated), the Potency is 20.7 µM (active).
With `COc1ccc(N2CCN(CCCNC(=O)c3cc(Nc4ccccc4OC)nc4ccccc34)CC2)cc1`, the Potency entry is “inactive”.
